# High-throughput results from PubChem BioAssay.
# Dicer processing – inhibitors of human Dicer processing of pre-microRNA; z-score at 25 µM; cat-ELCCA pre-miR-21 Dicer processing, chemiluminescence; stronger effect = higher value; 47,000 tested, 6% active; AID 1347074; in the data active means z-score above about 3, passing the limit was not always enough;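 further: plate controls were vehicle for no effect and no enzyme for full effect; higher signal means more uncleaved substrate so more Dicer inhibition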
# Target sequence (Q9UPY3 whole entry, looked up): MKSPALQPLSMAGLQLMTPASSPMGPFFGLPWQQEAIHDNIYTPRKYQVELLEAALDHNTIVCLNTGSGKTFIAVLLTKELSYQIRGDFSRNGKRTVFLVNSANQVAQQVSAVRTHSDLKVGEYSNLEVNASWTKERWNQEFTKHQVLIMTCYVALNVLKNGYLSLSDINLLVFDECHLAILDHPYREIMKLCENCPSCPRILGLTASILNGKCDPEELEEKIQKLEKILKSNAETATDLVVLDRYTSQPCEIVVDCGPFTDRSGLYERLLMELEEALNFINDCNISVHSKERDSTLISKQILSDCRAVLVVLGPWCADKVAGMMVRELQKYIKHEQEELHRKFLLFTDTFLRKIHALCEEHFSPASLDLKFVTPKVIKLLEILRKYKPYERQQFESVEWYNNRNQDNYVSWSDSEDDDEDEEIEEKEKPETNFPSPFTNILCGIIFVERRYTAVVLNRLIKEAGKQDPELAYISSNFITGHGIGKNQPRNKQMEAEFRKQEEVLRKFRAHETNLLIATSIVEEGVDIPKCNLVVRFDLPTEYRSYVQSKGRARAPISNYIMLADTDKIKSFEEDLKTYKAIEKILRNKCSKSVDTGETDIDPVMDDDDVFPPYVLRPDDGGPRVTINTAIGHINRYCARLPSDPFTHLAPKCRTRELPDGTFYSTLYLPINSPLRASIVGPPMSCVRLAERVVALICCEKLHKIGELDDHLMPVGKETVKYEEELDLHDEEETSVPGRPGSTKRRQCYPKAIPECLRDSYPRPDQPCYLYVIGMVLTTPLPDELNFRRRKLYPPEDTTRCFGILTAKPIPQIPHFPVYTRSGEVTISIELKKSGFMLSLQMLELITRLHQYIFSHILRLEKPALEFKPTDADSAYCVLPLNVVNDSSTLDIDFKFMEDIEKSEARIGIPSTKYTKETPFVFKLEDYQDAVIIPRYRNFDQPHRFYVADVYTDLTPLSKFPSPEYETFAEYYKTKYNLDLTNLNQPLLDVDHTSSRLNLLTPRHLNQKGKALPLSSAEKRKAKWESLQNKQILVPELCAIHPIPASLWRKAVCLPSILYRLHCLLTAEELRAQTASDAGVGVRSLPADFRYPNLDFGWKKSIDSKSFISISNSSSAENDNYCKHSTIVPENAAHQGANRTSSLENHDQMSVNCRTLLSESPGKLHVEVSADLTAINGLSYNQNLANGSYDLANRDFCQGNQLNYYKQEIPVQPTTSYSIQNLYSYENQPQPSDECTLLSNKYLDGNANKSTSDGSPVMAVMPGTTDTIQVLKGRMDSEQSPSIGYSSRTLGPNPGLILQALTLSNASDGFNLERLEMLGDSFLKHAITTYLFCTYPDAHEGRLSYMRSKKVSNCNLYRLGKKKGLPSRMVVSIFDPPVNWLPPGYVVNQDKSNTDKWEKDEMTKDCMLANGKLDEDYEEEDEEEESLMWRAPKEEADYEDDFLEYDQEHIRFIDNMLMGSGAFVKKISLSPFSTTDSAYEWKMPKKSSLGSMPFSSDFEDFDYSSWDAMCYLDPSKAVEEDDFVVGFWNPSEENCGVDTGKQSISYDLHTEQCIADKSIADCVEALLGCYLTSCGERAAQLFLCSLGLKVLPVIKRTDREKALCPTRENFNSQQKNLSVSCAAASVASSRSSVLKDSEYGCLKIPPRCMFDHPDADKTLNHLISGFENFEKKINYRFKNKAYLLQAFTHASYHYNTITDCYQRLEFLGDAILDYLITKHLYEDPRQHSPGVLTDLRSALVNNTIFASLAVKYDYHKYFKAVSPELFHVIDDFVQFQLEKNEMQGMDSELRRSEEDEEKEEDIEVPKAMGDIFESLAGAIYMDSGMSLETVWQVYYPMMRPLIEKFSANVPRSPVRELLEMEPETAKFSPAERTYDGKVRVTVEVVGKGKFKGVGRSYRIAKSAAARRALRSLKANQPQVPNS
# The depositor's hits bear a star. Many of the other results were omitted from the sample, so hits are more common in it than they were.
SMILES,Dicer processing
O=C(NCCO)C(=O)NCc1ccco1,-0.65
COc1ccc(OC)c(Sc2ccc(C(F)(F)F)cc2[N+](=O)[O-])c1,7.8*
O=C(O)c1ccc(S(=O)(=O)Nc2ccc3oc(=O)sc3c2)cc1,1.1
COc1ccc(-c2c(N)n[nH]c2C)cc1OC,4.9*
CN(C)c1ccc(C2CC(=O)C=C(NC3Cc4ccccc4C3)C2)cc1 (stereo not given),4.6*
O=C(NNc1c(Cl)cc(Cl)cc1Cl)c1c(F)cccc1F,-0.51
Cc1cc(C)nc(SCC(=O)c2ccc(F)cc2F)n1,3.7*
CC(C)(C)C(=O)c1cn(CC(=O)O)c2ccccc12,0.33
COc1ccc(CNc2nc3ccccc3n2C)cc1OC,1.8
COc1ccc(-c2cc(-c3ccc(C)cc3)[nH]c(=S)c2C#N)cc1,0.56
Cc1nc(N2CCN(c3ccccn3)CC2)nc2c1C(=O)CC(c1ccc(Cl)cc1)C2 (stereo not given),-0.26
Fc1ccccc1CN1CCN(C2CCN(Cc3ccccc3)CC2)CC1,-1.2
Cn1cc(Br)c(-c2cccc(NS(=O)(=O)c3ccc(Cl)cc3)c2)n1,0.02
c1ccc(CN2CCN(C3CCCC3)CC2)cc1,-0.01
Cc1ccc(C)c(S(=O)(=O)N(C(=O)c2ccncc2)c2ccc3oc(=O)sc3c2)c1,-1.7
CCCN1C(=O)C2(/C(=C(/O)c3ccc(Cl)cc3)C(=O)C(=O)N2CCOC)c2ccccc21 (stereo not given),-1.6
CCCOc1cccc(-c2nnc(N)s2)c1,2.3
CCOC(CN(C(=O)c1ccc(C)cc1)c1ccc(F)cc1)OCC,4.6*
Cc1cccc(NNC(=O)CCc2ccccc2)c1,2.4
CCOc1cc(C2C(C(=O)OC)=C(C)NC3=C2C(=O)c2ccccc23)cc(Cl)c1O (stereo not given),2.9
COc1ccc(OCC(=O)N(Cc2cccs2)C2CCS(=O)(=O)C2)cc1 (stereo not given),-0.03
CS(=O)c1sc(Cl)c2c1C(=O)CCC2 (stereo not given),-1.4
CC(C)(C)c1ccc(OCc2ccc(C(=O)O)o2)cc1,1.1
CC1SC(c2cccnc2)N(c2ccc(F)cc2F)C1=O (stereo not given),2.9
Cc1cc2n(n1)C(c1ccc(O)cc1)Nc1ccccc1-2 (stereo not given),1.4
SMILES,Dicer processing
O=C1c2cccc3c(Sc4ccccc4)ccc(c23)C(=O)N1NCCO,3.2*
COC(=O)C1=C(C)NC(=O)CC1c1cc(OC)c(OC)cc1Br (stereo not given),0.86
S=C(Nc1ccc(N2CCOCC2)nc1)Nc1cc(Cl)ccc1Cl,0.43
Fc1ccc(Nc2nc(-c3ccncc3)cs2)cc1,2.2
CCCCN1C(=O)C(O)(CC(=O)c2ccc3c(c2)OCO3)c2cc(Br)ccc21 (stereo not given),1.6
CC(C)CCn1c(C2CC(=O)N(c3ccccc3)C2)nc2ccccc21 (stereo not given),3.7*
O=c1ccnc(SCc2c(Cl)cccc2Cl)[nH]1,0.15
Cn1nc(C(F)(F)F)c(-c2ccccc2)c1N1C(=O)c2ccccc2C1=O,0.14
CC(C)c1ccc(N=C2CC(=O)NN2)cc1,-0.79
O=C(Cc1c(F)cccc1Cl)NC(=O)Nc1ccc(F)c(Cl)c1,3.9*
Cc1c2c(=O)n(-c3nc4ccccc4s3)nc-2cc(O)n1CCc1cnc[nH]1,3.6*
O=C(NC1CCN(C(=O)c2cccnc2Oc2ccccc2)CC1)c1ccccc1,-0.43
CN(C)/C=C/C(=O)c1ccc(C(F)(F)F)cc1,0.95
CC(C)(C)OC(=O)NCC(=O)NNC(=S)Nc1ccccc1,-0.45
O=C(NC1CCCCC1)c1cnn2c1NC(c1ccc(Br)cc1)CC2C(F)(F)F (stereo not given),5.6*
O=C(Nc1ncc(Cc2ccc(F)cc2)s1)c1csc2c1CCCC2,2
CN(C)NC(=S)NCc1ccc(F)cc1,1.8
CCc1c(O)nc(SCCN(CC)CC)[nH]c1=O,0
Cc1c([N+](=O)[O-])c(/C=C/N(C)C)nn1C,1.3
O=C(Nc1c(C(=O)c2ccc(F)cc2)oc2ccccc12)c1ccco1,-0.64
CCOc1ccc(-c2cnc(NCc3cc(Cl)ccc3O)n2C)cc1,2.8
CCN(CC)c1ccc(C2C3=C(CCCC3=O)Nc3ncnn32)cc1 (stereo not given),1.3
O=S(=O)(/C=C/c1ccccc1)c1ccc(F)c(Cl)c1,-0.86
Cc1ccc2oc3c(c(=O)c2c1)C(c1cccc(O)c1)N(Cc1ccc(F)cc1)C3=O (stereo not given),0.18
Cc1cccc(C)c1OCc1nc2c3cnn(-c4ccccc4)c3ncn2n1,-0.91
SMILES,Dicer processing
Cc1ccc(Cl)cc1N1C(=O)c2ccncc2C1=O,3.4*
CC(C)OC(=O)Nc1ccc(Cl)cc1,-0.57
CCCCc1nc(N2CCCC2)c(C#N)c2c1COC(C)(C)C2,-1.2
COc1ccccc1Oc1ccc([N+](=O)[O-])c(Oc2ccccc2OC)c1C#N,0.29
CC(C)NC(=O)c1nn2c(c1Cl)NC(c1ccc(Br)cc1)CC2C(F)(F)F (stereo not given),-0.28
Cn1c(=O)c(Nc2ccccc2)c2c3c(cccc31)C(=O)c1ccccc1-2,3.3*
Clc1ccccc1-c1cc2ccccc2[nH]1,4*
CC(C)c1ccc(NC(=O)C2=NNC(=O)CC2)cc1,1.7
O=C(Oc1c(-c2ccccc2)c(=O)n2c3c(c4cccc1c42)CCCC3)c1cccc(C(F)(F)F)c1,0.47
Clc1ccc(C=NCCCN=Cc2ccc(Cl)c(Cl)c2)cc1Cl,-0.78
CSc1nc(N/C=C(\C#N)S(=O)(=O)c2ccccc2Cl)nc(C2CC2)n1,-1.1
COc1ccc2nc(C)cc(Nc3ccc(Br)cc3)c2c1,5*
CC(=O)N1c2ccccc2NC2=C(C(=O)CC(C)(C)C2)C1c1ccc([N+](=O)[O-])s1 (stereo not given),53
O=C(O)CNC(=O)c1cccs1,7.7
CC1=C(C(=O)OCc2ccccc2)C(c2cccc(O)c2)C2=C(CCCC2=O)N1 (stereo not given),0.31
COc1ccc(OC)c(C2C(C(=O)OC(C)C)=C(C)Nc3nc4ccccc4n32)c1 (stereo not given),-0.86
CCN(C(=O)c1ccc([N+](=O)[O-])o1)c1ccccc1,1.4
CNc1ncnc(Oc2ccc(Cl)cc2)c1[N+](=O)[O-],-0.48
Nc1c(NCc2ccccc2)c(=O)c1=O,3.3*
O=C(NC(Nc1ccccn1)(C(F)(F)F)C(F)(F)F)c1cccnc1,0.55
CC(C)C[C@H](NC(=O)[C@@H](O)[C@H](N)Cc1ccccc1)C(=O)O,-4.4
COc1ccccc1-c1coc2cc(OC(=O)c3ccc(Cl)cc3)ccc2c1=O,-0.87
CN(C)/C=N/c1nnc(SCc2ccc(C(=O)Oc3c(F)cccc3F)cc2)s1,0.33
CCOc1ccc(S(=O)(=O)n2ccnc2)cc1C(C)C,0.8
CCOC(=O)CSc1nnc2c3ccccc3c3ccccc3c2n1,-0.01
CCOc1ccccc1-c1oc2ccc(C)cc2c(=O)c1O,-3.3
O=c1cc(-c2ccccc2)nc2cc(-c3ccccc3)[nH]n12,0.61
COc1ccc(S(=O)(=O)n2nc(C)c(Sc3ccccc3)c2C)cc1,-0.11
